Results on nine compounds are retold here after PubChem BioAssay (NCI).

Common to all, as to experiment: NCI-60 one-dose screen, 48 h (100 = growth as untreated, 0 = no growth, -100 = all killed)
One assay has as its system NCI-H23 lung. Conditions: 10 µM unless noted.
Another assay deals with NCI-H226 lung. Particulars: 10 µM unless noted.
For another assay, the system named is MDA-MB-231 breast. Conditions: 10 µM unless noted.
The subject of the next assay is SF-268 CNS. Particulars: 10 µM unless noted.
A further assay has as its system SF-539 CNS. Conditions: 10 µM unless noted.
The next assay has as its system HCT-15 colon. Conditions: 10 µM.
For a further assay, the system named is HT29 colon. Conditions: 10 µM unless noted.
The next assay relates to SNB-75 CNS. Particulars: 10 µM unless noted.
Another assay concerns PC-3 prostate. Conditions: 10 µM unless noted.
The subject of a further assay is SK-MEL-5 melanoma. Particulars: 10 µM unless noted.
The next assay deals with UACC-62 melanoma. Particulars: 10 µM unless noted.
The subject of a further assay is SK-MEL-28 melanoma. Conditions: 10 µM unless noted.
Another assay relates to SN12C renal. Conditions: 10 µM unless noted.
Another assay has as its system ACHN renal. Conditions: 10 µM unless noted.
A further assay deals with OVCAR-8 ovarian. Particulars: 10 µM unless noted.
Another assay has as its system OVCAR-3 ovarian. Conditions: 10 µM unless noted.
A further assay relates to NCI/ADR-RES ovarian. Particulars: 10 µM unless noted.
For the next assay, the system named is MDA-MB-435 melanoma. Conditions: 10 µM unless noted.
The next assay relates to MCF7 breast. Conditions: 10 µM unless noted.
For another assay, the system named is KM12 colon. Particulars: 10 µM unless noted.

This is part of a sample that, as a whole, favours compounds with a hit. Of some 83,000 tested, about 20% had one in any assay.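 Note: values are percent growth. 100 is the growth of untreated cells, values between 100 and 0 indicate rising inhibition; between -100 and 0 indicates cell death.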 A number with no mark means an inactive call. Calls of active or inactive are those of the source. Rule for the calls: active = growth percent below 10; inactive = the rest.

Regarding `S=P(Nc1ccccc1)(Nc1ccccc1)c1ccccc1`, the growth in the assay on NCI-H23 lung was 92.5%; with NCI-H226 lung, 112%; in the assay with MDA-MB-231 breast, 90%; in the assay on SF-268 CNS it was 90.8%; in the assay with SF-539 CNS, 95.8%; in the assay with HCT-15 colon, 104%. The growth in the assay on HT29 colon was 104%; in the assay on SNB-75 CNS, 96.7%; in the assay on PC-3 prostate it was 85.9%; with SK-MEL-5 melanoma it was 92.1%; in the assay with UACC-62 melanoma, 84.2%; with SK-MEL-28 melanoma, 119%. Moreover, the growth in the assay with SN12C renal is 104%; with ACHN renal, 102%; in the assay with OVCAR-8 ovarian it was 111%; with OVCAR-3 ovarian, 103%; with NCI/ADR-RES ovarian, 88.3%; in the assay with MDA-MB-435 melanoma it was 101%. Besides, the growth with MCF7 breast is 109%; with KM12 colon, 102%.

In the case of `CC1COC(=O)C1` (stereo unspecified), the growth in the assay on NCI-H23 lung is 104%; with NCI-H226 lung, 96.7%; with MDA-MB-231 breast, 120%; with SF-268 CNS it was 109%; with SF-539 CNS, 96.4%; with HCT-15 colon, 105%. The growth is 98.2% with HT29 colon; 81.9% in the assay on SNB-75 CNS; 102% with PC-3 prostate; 99.6% in the assay on SK-MEL-5 melanoma; 106% in the assay with UACC-62 melanoma; 103% with SK-MEL-28 melanoma. The growth in the assay with SN12C renal was 98.4%; in the assay on ACHN renal, 108%; in the assay on OVCAR-8 ovarian, 104%; in the assay with OVCAR-3 ovarian, 107%; with NCI/ADR-RES ovarian it was 106%; with MDA-MB-435 melanoma it was 102%. Moreover, the values for the growth in the assay on MCF7 breast and in the assay with KM12 colon were 93.8% and 99.8%, respectively.

Take `O=CN1N=C(c2ccccc2)CC1c1sc(N(CCCl)CCCl)nc1Cl` (stereo unspecified): the growth with NCI-H23 lung is 87.5%; in the assay with NCI-H226 lung, 85.1%; with MDA-MB-231 breast, 77.8%; in the assay with SF-268 CNS, 101%; in the assay on SF-539 CNS, 109%; in the assay on HCT-15 colon, 92.8%. Moreover, the growth in the assay on HT29 colon is 92.2%; in the assay on SNB-75 CNS it was 72%; with PC-3 prostate, 82.5%; with SK-MEL-5 melanoma it was 98.5%; with UACC-62 melanoma it was 67.5%; in the assay on SK-MEL-28 melanoma, 98.7%. Besides, the growth in the assay on SN12C renal is 96.1%; with ACHN renal, 90.9%; in the assay on OVCAR-8 ovarian it was 91%; in the assay on OVCAR-3 ovarian, 96.1%; with NCI/ADR-RES ovarian, 93.6%; in the assay on MDA-MB-435 melanoma, 99.2%. Moreover, the growth in the assay with MCF7 breast was 90.1%; with KM12 colon it was 98.9%.

On to `c1cnc2c(c1)ccc1ncccc12`, for which the growth with NCI-H23 lung is 121%; with NCI-H226 lung, 100%; with MDA-MB-231 breast, 108%; in the assay with SF-268 CNS, 96.4%; in the assay with SF-539 CNS it was 106%; with HCT-15 colon it was 110%. In addition, the growth in the assay with HT29 colon is 109%; in the assay with SNB-75 CNS it was 97.8%; with SK-MEL-5 melanoma, 104%; in the assay with UACC-62 melanoma, 94.6%; in the assay with SK-MEL-28 melanoma it was 205%; in the assay with SN12C renal, 95.3%. The growth with ACHN renal is 90.7%; in the assay on OVCAR-8 ovarian, 94.4%; with OVCAR-3 ovarian it was 90.6%; with NCI/ADR-RES ovarian it was 78.4%; with MDA-MB-435 melanoma, 113%; in the assay with MCF7 breast, 107%. For the same compound, the growth with KM12 colon is 107%.

In the case of `CNC(=O)Oc1cccc(N(C)C)c1`, the growth in the assay with NCI-H23 lung is 106%; in the assay with NCI-H226 lung, 93.3%; with MDA-MB-231 breast it was 93%; in the assay with SF-268 CNS, 106%; in the assay on SF-539 CNS, 100%; with HCT-15 colon it was 103%. In addition, the growth in the assay with HT29 colon was 106%; in the assay with SNB-75 CNS, 97.5%; with PC-3 prostate it was 97.2%; with SK-MEL-5 melanoma it was 99.2%; in the assay with UACC-62 melanoma, 100%; with SK-MEL-28 melanoma, 111%. Further, the growth with SN12C renal is 94.6%; in the assay with ACHN renal it was 104%; with OVCAR-8 ovarian, 99.5%; in the assay with OVCAR-3 ovarian, 110%; in the assay on NCI/ADR-RES ovarian, 107%; with MDA-MB-435 melanoma, 97.5%. In addition, the values for the growth in the assay with MCF7 breast and with KM12 colon were 94.1% and 104%, respectively.

With `CC[C@@H](C)/C=C(C)/C=C/C(=O)c1c(O)c(-c2ccc(O)cc2)cn(O)c1=O`, the growth in the assay on NCI-H23 lung is 19.6%; with NCI-H226 lung it was -1.76% (active); in the assay on SF-268 CNS, -0.607% (active); in the assay with SF-539 CNS, 5.1% (active); in the assay with HCT-15 colon, 30.7%; in the assay with SNB-75 CNS it was 2.38% (active). Moreover, the growth in the assay on PC-3 prostate is 37.7%; in the assay on SK-MEL-5 melanoma it was -75.6% (active); in the assay with UACC-62 melanoma it was -31.6% (active); in the assay on SK-MEL-28 melanoma, 34.7%; with SN12C renal it was 13.6%; in the assay with ACHN renal, 0.29% (active). Further, the growth with OVCAR-8 ovarian is 4.95% (active); in the assay with OVCAR-3 ovarian, 25.7%; in the assay with NCI/ADR-RES ovarian, 1.53% (active); in the assay with MDA-MB-435 melanoma, 24.1%; with MCF7 breast it was 15.4%; in the assay with KM12 colon, 23.5%.

Regarding `N#C[Se]CCN1C(=O)C2C(C1=O)[C@H]1C=C[C@@H]2S1` (stereo partly specified), the growth in the assay on NCI-H23 lung was -11.7% (active); in the assay with NCI-H226 lung it was -54.6% (active); in the assay on MDA-MB-231 breast it was -40.5% (active); with SF-268 CNS it was -45.2% (active); in the assay with SF-539 CNS it was -70.5% (active); with HCT-15 colon, -4.75% (active). Besides, the growth in the assay on HT29 colon is 5.94% (active); in the assay with PC-3 prostate, 5.36% (active); in the assay on SK-MEL-5 melanoma, -52.8% (active); with UACC-62 melanoma, 18.9%; in the assay on SK-MEL-28 melanoma it was -19.2% (active); in the assay with SN12C renal it was -18.8% (active). Besides, the growth in the assay on ACHN renal is -2.15% (active); in the assay on OVCAR-8 ovarian, -19.3% (active); in the assay with OVCAR-3 ovarian it was -64.6% (active); in the assay with NCI/ADR-RES ovarian, -10.7% (active); in the assay with MDA-MB-435 melanoma it was -39.2% (active); in the assay with MCF7 breast, 5.71% (active). Further, the growth in the assay with KM12 colon was 15.2%.

For `O=C1NC(=S)NC(=O)C1=Cc1ccccc1`, the growth is 86.2% in the assay on NCI-H23 lung; 98.3% with NCI-H226 lung; 104% in the assay on MDA-MB-231 breast; 110% with SF-268 CNS; 103% with SF-539 CNS; 99.5% in the assay with HCT-15 colon. For the same compound, the growth was 139% in the assay with HT29 colon; 85.7% with SNB-75 CNS; 96.3% with PC-3 prostate; 98.7% with SK-MEL-5 melanoma; 106% in the assay with UACC-62 melanoma; 122% in the assay with SK-MEL-28 melanoma. Moreover, the growth in the assay on SN12C renal was 106%; with ACHN renal, 100%; in the assay on OVCAR-8 ovarian, 110%; in the assay with OVCAR-3 ovarian, 121%; in the assay on NCI/ADR-RES ovarian, 97.7%; in the assay with MDA-MB-435 melanoma it was 124%. Also, the growth was 93.2% with MCF7 breast and 109% in the assay on KM12 colon.

With `CN1C(=O)NC(=O)C(N=Nc2ccc(Cl)cc2)C1=O` (stereo unspecified), the growth is 95.3% with NCI-H23 lung; 105% in the assay on NCI-H226 lung; 85.7% in the assay with MDA-MB-231 breast; 93.5% in the assay with SF-268 CNS; 101% in the assay on SF-539 CNS; 88% in the assay on HCT-15 colon. Also, the growth in the assay with HT29 colon was 99.1%; in the assay on SNB-75 CNS it was 126%; in the assay with PC-3 prostate it was 94.6%; in the assay on SK-MEL-5 melanoma, 96%; with UACC-62 melanoma, 49.9%; in the assay on SK-MEL-28 melanoma, 122%. For the same compound, the growth was 103% with SN12C renal; 87.9% with ACHN renal; 104% in the assay with OVCAR-8 ovarian; 105% in the assay on OVCAR-3 ovarian; 83.5% in the assay on NCI/ADR-RES ovarian; 95.7% in the assay on MDA-MB-435 melanoma. Also, the results for the growth with MCF7 breast and with KM12 colon were 93% and 82.6%, respectively.
